Assay results: PubChem BioAssay (NCI)
Compounds without any hit were thinned out: in the full panel of roughly 79,000, 15% have a hit. Values without a mark were called inactive. Activity calls are given as the source filed them. Cut-off read from the data, not from the text of the source: active = growth inhibition above about 70%; inactive = the rest.

What was measured:
[1] = NCI Yeast Anticancer Drug Screen. Data for the rad50 strain (AID 155);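 note: 0% = growth of vehicle-only cultures of the same strain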; details: S. cerevisiae rad50 strain growth inhibition; at 50.0 µM; active compounds read high
Procedure, shortened: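 Inhibition values express reduced yeast growth in compound-treated cultures relative to vehicle-treated controls.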

[2] = NCI Yeast Anticancer Drug Screen. Data for the mec2-1 strain (AID 157); details: S. cerevisiae mec2-1 strain, at 50.0 µM, active compounds read high
Procedure, shortened: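 Strain: mec2-1 (DNA repair/cell cycle alteration). Compound exposure, then growth measured; inhibition expressed relative to vehicle.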

[3] = NCI Yeast Anticancer Drug Screen. Data for the sgs1 mgt1 strain (AID 161);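 note: 0% = growth of cultures given vehicle only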; details: S. cerevisiae sgs1 mgt1 strain, at 50.0 µM, active compounds read high
Procedure, shortened: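 Read-out: growth inhibition vs vehicle controls. Cells: mutant yeast strain deficient in DNA damage repair.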

[4] = NCI Yeast Anticancer Drug Screen. Data for the cln2 rad14 strain (AID 165);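 note: 0% = growth equal to vehicle treated cultures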; details: S. cerevisiae cln2 rad14 strain, at 50.0 µM, active compounds read high
Procedure, shortened: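 Compounds are applied to the cln2 rad14 yeast strain, and growth is then compared with that of vehicle-treated cultures to give inhibition.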

[5] = NCI Yeast Anticancer Drug Screen. Data for the bub3 strain (AID 167); details: S. cerevisiae bub3 mutant strain, at 50.0 µM, active compounds read high
Procedure, shortened: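 Steps: expose the mutant yeast strain to compound; grow alongside vehicle-treated cultures; measure growth; express inhibition against the vehicle cultures.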

[6] = NCI Yeast Anticancer Drug Screen. Data for the mlh1 rad18 strain (AID 175); details: S. cerevisiae mlh1 rad18 strain growth inhibition; at 50.0 µM; active compounds read high
Procedure, shortened: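 Read-out is yeast growth inhibition, calculated against vehicle-only controls. The compound was applied to a strain engineered with DNA damage repair alterations.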

| SMILES | growth inhibition [1] [%] | growth inhibition [2] [%] | growth inhibition [3] | growth inhibition [4] [%] | growth inhibition [5] [%] | growth inhibition [6] |
| --- | --- | --- | --- | --- | --- | --- |
| c1ccc(C2=C(c3ccccc3)CSSC2)cc1 | 46.4 | 34.6 | 79.8% (active) | 46.6 | 41.7 | 93.5% (active) |
| CC1CCN(C(c2ccccc2)c2ccc3ccccc3c2O)CC1 (stereo not drawn) | 51.8 | 42.2 | 55.4% | -6.8 | 33.6 | 75% (active) |
| Cc1ccc(OC(=O)c2cccs2)cc1 | 29.6 | 4.95 | -11.9% | -48.1 | 22 | 22.1% |
| CN(C)C=NCCN1CCOCC1 | 9.3 | 15.1 | 26.8% | 5.55 | -7.1 | -47.6% |
| CC(CS(C)(=O)=O)S(=O)(=O)Cc1ccccc1 (stereo not drawn) | -2.4 | 6.05 | 3.2% | -28.8 | 6.25 | -0.45% |
| OCC(O)C(O)C(O)c1nn(-c2ccccc2)c2nc3ccccc3nc12 (stereo not drawn) | 3.6 | 1.3 | 3.4% | 7.15 | 11.3 | 17.2% |
| N#CN=CN1CCN(c2ccccc2)CC1 | 4.8 | -11.2 | -0.15% | -22.6 | -5.4 | -11.9% |
| CCCCCCC1N(C(C#N)c2ccccc2)CCCN1C(C#N)c1ccccc1 (stereo not drawn) | 19.8 | 14.2 | 16.6% | 7.6 | 2.4 | 36.4% |
| C1CCC2(CC1)CCCN2 | 7.15 | 3.35 | 1.4% | -3.5 | -1.75 | 6.35% |
| CC(=O)C(C)C(C)=O | -2.95 | 0.7 | 1.4% | -21.6 | 22.6 | -0.85% |
| CCCCOc1ccc2c(c1)CC[C@@H]1[C@@H]2CC[C@]2(C)C(=O)N(CCCC)C(=O)C[C@@H]12 | 5 | -3.25 | 16.4% | -17.1 | 16.5 | 4.2% |
| O=C(N=Nc1c(O)[nH]c2ccccc12)c1ccncc1 | -10.8 | 2.15 | -9.25% | -19.4 | -7.4 | 11.1% |
| CNC(=S)n1ncnc1N | 11 | -5.95 | -2.9% | -17.8 | -3.75 | 8.25% |
| CCCCOC(=O)c1ccc(O)cc1.[Zn+2] | -31.1 | -11.6 | -16.6% | -41.9 | -22.4 | -35.4% |
| C#CC(C)(O)CCCCCC (stereo not drawn) | 3.7 | 16.4 | 12% | -4.05 | 35 | -7.1% |
| CCCCOC(=O)C1CC2OC2CC1C(=O)OCCOCCOC(=O)C1CC2OC2CC1C(=O)OCCCC (stereo not drawn) | -18.3 | -6.45 | -14.4% | -39.9 | 14.6 | -42.5% |
| CCOc1cc(/C=N/NC(=O)c2ccccc2NC(=O)c2ccccc2)ccc1OC | -21.6 | 2.35 | 17.8% | -4.1 | 5.4 | 5.7% |
| N#C/C(=C\c1ccccc1)c1cccc(Cl)c1 | -32.2 | -5.8 | -13.3% | -97.1 | 13.8 | -12.7% |
| NC(C(=O)O)c1ccccc1C(=O)O (stereo not drawn) | -21.4 | -19.9 | -13.4% | 0.8 | -7.8 | -21.9% |

| SMILES | growth inhibition [1] [%] | growth inhibition [2] [%] | growth inhibition [3] | growth inhibition [4] [%] | growth inhibition [5] [%] | growth inhibition [6] |
| --- | --- | --- | --- | --- | --- | --- |
| S=c1nc[nH]c2c1CNC2 | -8.2 | 10.9 | -5.4% | 1.7 | 5.25 | -6.15% |
| COc1ccc2c(c1)CN(Cc1ccccc1)CO2 | 3.85 | -3.4 | 6% | -17.4 | 13 | 11.7% |
| NC(=O)/C=C1\NC(=O)CS1 | 0.05 | 7.7 | 1% | -31.1 | -4.55 | 4.2% |
| C=C1CC(C)(COc2cc(=O)oc3ccccc23)OC1=O (stereo not drawn) | 51 | 30.3 | 53.2% | 38.5 | 25.6 | 40.5% |
| COc1ccc(Sc2cccc(Cl)c2)c(C(=O)O)c1 | -21.8 | -18.4 | -27.2% | 3.8 | -0.55 | 6.5% |
| C/C=C/C=N/N(C(=O)c1cc([N+](=O)[O-])cc([N+](=O)[O-])c1)C1=NC(c2ccccc2)C(c2ccccc2)=NN1 (stereo not drawn) | 41.9 | 24.4 | 13% | 41.1 | 15.3 | 26.3% |
| O=C1C=C(NCC(c2ccccc2)c2ccccc2)C(=O)c2ncccc21 | 33.2 | 24.8 | 43% | 34.9 | 40.9 | 77.8% (active) |
| CCOC(=O)C(C)C(=O)OCC | 51.2 | -17.9 | 2.55% | -3.6 | 2.3 | 34.5% |
| COC(=O)CCCC(=O)O | 4.4 | -5.2 | -2.6% | -15.4 | 2.9 | 8.25% |
| Cc1ccc(S(=O)(=O)N(c2cc(C)ccc2C)c2ccccc2N)cc1 | 58.6 | 50.9 | 41.8% | 49.9 | 20.9 | 25.2% |
| c1ccc(-c2nnc(-c3ccccc3)c3nonc23)cc1 | 0.55 | 14.6 | 9.1% | -12.8 | 12.6 | -22.3% |
| CCc1ccccc1NC(=O)N1CCOCC1 | -8.45 | -27.9 | -1.55% | 3.05 | -4.15 | -7.15% |
| CC(=O)C(N=Nc1nc2ccccc2[nH]1)C(C)=O | 27.1 | 14.1 | -1.8% | 15.2 | 47.9 | 32.5% |
| Cc1c(C#N)c(N)[nH]c(=S)c1C#N | 5.5 | 20.2 | 4.95% | 1.25 | 0.45 | 11.3% |
| CO/C(N)=C(\C#N)N=Cc1cccs1 | 3.95 | 4.6 | 11.4% | 5.1 | -8.4 | 9.9% |
| Clc1ccc2c(c1)C1Oc3ccc(Cl)cc3C(O2)O1 | -5.5 | -24.5 | 1% | -14.3 | -6.4 | -2.3% |
| NC(=O)c1ccc(=S)[nH]c1 | -8 | -12.7 | -7.55% | -27.1 | -6.1 | 14.7% |
| CN(C)Cc1ccc(O)c(CN(C)C)n1 | -21.1 | -19.1 | -14.8% | -3.65 | -49.8 | -19.2% |
| c1ccc(CN2CCc3ncnc(Nc4ccccc4)c3C2)cc1 | -13.4 | 1.25 | 5.5% | -16.8 | 4.75 | -5.05% |
